{
  "source": "PubChem BioAssay (Tox21)",
  "note": "Records with an inconclusive call do not appear. Entries that show only a call come without a potency. A structure can be active in one record and inactive in another. The source made the active and inactive calls. The call rests on the fitted dose curve; in most records, active means well fitted curve in the direction sought with a large enough effect in the repeat runs; inconclusive means weak or mixed curves; inactive means no such curve, though single readings can be large; an effect the other way counts as inactive or inconclusive.",
  "data": [
    {"experiment": "qHTS assay to identify small molecule antagonists of the retinoid acid receptor (RAR) signaling pathway - cell viability counter screen (AID 1159551); further: nearly all actives have a fitted effect of over 35% in size", "conditions": "C3RL4 cells viability, ATP luminescence (CellTiter-Glo), 6 h; series mostly up to 92.4 µM", "in_short": "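Viability of C3RL4 cells is quantified from ATP by luminescence after 6 h treatment at 37 C with compounds and 1 uM retinol.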", "values": [
      {"smiles": "CON(C)C(=O)Nc1ccc(Cl)c(Cl)c1", "outcome": "inactive"},
      {"smiles": "OCCN(CCO)CCO", "outcome": "inactive"},
      {"smiles": "CC(C)C1(C)N=C(c2nc3ccccc3cc2C(=O)O)NC1=O", "note": "(configuration not stated)", "outcome": "inactive"},
      {"smiles": "Clc1cccc(Cl)c1Cl", "outcome": "inactive"},
      {"smiles": "O=[N+]([O-])c1ccccc1", "outcome": "inactive"},
      {"smiles": "Cc1ccc(N)cc1Cl", "outcome": "inactive"},
      {"smiles": "O=c1[nH]c(=O)[nH]c(=O)[nH]1", "outcome": "inactive"},
      {"smiles": "O=C(NC(=O)c1c(F)cccc1F)Nc1cc(Cl)c(OC(F)(F)C(F)C(F)(F)F)cc1Cl", "note": "(configuration not stated)", "outcome": "inactive"},
      {"smiles": "Cc1cc(Cl)ccc1O", "outcome": "inactive"},
      {"smiles": "CN=C=S", "outcome": "inactive"},
      {"smiles": "CC(C)(C)OOC(=O)c1ccccc1", "outcome": "inactive"},
      {"smiles": "O=NN1CCCC1", "outcome": "inactive"},
      {"smiles": "CC(C)C#N", "outcome": "inactive"},
      {"smiles": "C#CCN(C)[C@H](C)Cc1ccccc1", "outcome": "inactive"},
      {"smiles": "c1ccc(-c2ccccc2)cc1", "outcome": "inactive"},
      {"smiles": "c1cc2c3c(cccc3c1)CC2", "outcome": "inactive"},
      {"smiles": "CNC(=O)Oc1ccccc1OC(C)C", "outcome": "inactive"},
      {"smiles": "O=Cc1cccc(Oc2ccccc2)c1", "outcome": "inactive"},
      {"smiles": "CC(C)(Cl)Cl", "outcome": "inactive"},
      {"smiles": "NCC(O)c1ccc(O)cc1", "note": "(configuration not stated)", "outcome": "inactive"},
      {"smiles": "C=CC(N)=O", "outcome": "inactive"},
      {"smiles": "BrCCBr", "outcome": "inactive"},
      {"smiles": "Nc1ccccc1C(=O)O", "outcome": "inactive"},
      {"smiles": "CN(C)CCO", "outcome": "inactive"},
      {"smiles": "CC1C=[C-]C=C1.[C-]#[O+].[C-]#[O+].[C-]#[O+].[Mn]", "outcome": "inactive"},
      {"smiles": "O=[N+]([O-])c1ccc([As](=O)(O)O)cc1", "outcome": "inactive"},
      {"smiles": "Clc1ccc(Cl)cc1", "outcome": "inactive"},
      {"smiles": "CC(C)(C)C(O)(CCc1ccc(Cl)cc1)Cn1cncn1", "note": "(configuration not stated)", "outcome": "inactive"},
      {"smiles": "C1CC2OC2CC1C1CO1", "note": "(configuration not stated)", "outcome": "inactive"},
      {"smiles": "Nc1ccc(Oc2ccc(N)cc2)cc1", "outcome": "inactive"},
      {"smiles": "COCCl", "outcome": "inactive"},
      {"smiles": "CC(C)OC(=O)Nc1ccccc1", "outcome": "inactive"},
      {"smiles": "CN(C)N=O", "outcome": "inactive"},
      {"smiles": "Clc1ccccc1Cl", "outcome": "inactive"},
      {"smiles": "CCc1cccc(C)c1N(C(=O)CCl)C(C)COC", "note": "(configuration not stated)", "outcome": "inactive"},
      {"smiles": "CCCCOC(=O)c1ccccc1C(=O)OCCCC", "outcome": "inactive"}
    ]},
    {"experiment": "qHTS assay to identify small molecule antagonists of the retinoic acid receptor (RAR) signaling pathway (AID 1159552; further: nearly all actives have a fitted effect of over 50% in size; further: potency means the concentration at half of the fitted maximal effect)", "conditions": "C3RL4 RARE luciferase reporter, retinol-stimulated, 6 h; series mostly up to 92.4 µM", "in_short": "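Overnight-plated C3RL4 reporter cells get compound, then retinol to 1 uM final; plates sit 6 hr at 37 C, 5% CO2. A luciferase reagent is added and light output recorded after 30 min at room temperature.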", "values": [
      {"smiles": "CON(C)C(=O)Nc1ccc(Cl)c(Cl)c1", "Potency": "inactive"},
      {"smiles": "OCCN(CCO)CCO", "Potency": "inactive"},
      {"smiles": "CC(C)C1(C)N=C(c2nc3ccccc3cc2C(=O)O)NC1=O", "note": "(configuration not stated)", "Potency": "inactive"},
      {"smiles": "Clc1cccc(Cl)c1Cl", "Potency": "inactive"},
      {"smiles": "O=[N+]([O-])c1ccccc1", "Potency": "inactive"},
      {"smiles": "Cc1ccc(N)cc1Cl", "Potency": "inactive"},
      {"smiles": "O=c1[nH]c(=O)[nH]c(=O)[nH]1", "Potency": "inactive"},
      {"smiles": "O=C(NC(=O)c1c(F)cccc1F)Nc1cc(Cl)c(OC(F)(F)C(F)C(F)(F)F)cc1Cl", "note": "(configuration not stated)", "Potency": "inactive"},
      {"smiles": "Cc1cc(Cl)ccc1O", "Potency": "inactive"},
      {"smiles": "CN=C=S", "Potency": "inactive"},
      {"smiles": "CC(C)(C)OOC(=O)c1ccccc1", "Potency": "inactive"},
      {"smiles": "O=NN1CCCC1", "Potency": "inactive"},
      {"smiles": "CC(C)C#N", "Potency": "16.3 µM (active) and inactive"},
      {"smiles": "C#CCN(C)[C@H](C)Cc1ccccc1", "Potency": "inactive"},
      {"smiles": "c1ccc(-c2ccccc2)cc1", "Potency": "inactive"},
      {"smiles": "c1cc2c3c(cccc3c1)CC2", "Potency": "inactive"},
      {"smiles": "CNC(=O)Oc1ccccc1OC(C)C", "Potency": "inactive"},
      {"smiles": "O=Cc1cccc(Oc2ccccc2)c1", "Potency": "inactive"},
      {"smiles": "CC(C)(Cl)Cl", "Potency": "inactive"},
      {"smiles": "NCC(O)c1ccc(O)cc1", "note": "(configuration not stated)", "Potency": "inactive"},
      {"smiles": "C=CC(N)=O", "Potency": "inactive"},
      {"smiles": "BrCCBr", "Potency": "inactive"},
      {"smiles": "Nc1ccccc1C(=O)O", "Potency": "inactive"},
      {"smiles": "CN(C)CCO", "Potency": "inactive"},
      {"smiles": "CC1C=[C-]C=C1.[C-]#[O+].[C-]#[O+].[C-]#[O+].[Mn]", "Potency": "inactive"},
      {"smiles": "O=[N+]([O-])c1ccc([As](=O)(O)O)cc1", "Potency": "inactive"},
      {"smiles": "Clc1ccc(Cl)cc1", "Potency": "inactive"},
      {"smiles": "CC(C)(C)C(O)(CCc1ccc(Cl)cc1)Cn1cncn1", "note": "(configuration not stated)", "Potency": "inactive"},
      {"smiles": "C1CC2OC2CC1C1CO1", "note": "(configuration not stated)", "Potency": "inactive"},
      {"smiles": "Nc1ccc(Oc2ccc(N)cc2)cc1", "Potency": "inactive"},
      {"smiles": "COCCl", "Potency": "inactive"},
      {"smiles": "CC(C)OC(=O)Nc1ccccc1", "Potency": "inactive"},
      {"smiles": "CN(C)N=O", "Potency": "inactive"},
      {"smiles": "Clc1ccccc1Cl", "Potency": "inactive"},
      {"smiles": "CCc1cccc(C)c1N(C(=O)CCl)C(C)COC", "note": "(configuration not stated)", "Potency": "inactive"},
      {"smiles": "CCCCOC(=O)c1ccccc1C(=O)OCCCC", "Potency": "inactive"}
    ]},
    {"experiment": "qHTS assay to identify small molecule agonists of the retinoic acid receptor (RAR) signaling pathway (AID 1159553); further: potency means the concentration at half of the fitted maximal effect", "conditions": "C3RL4 RARE luciferase reporter, agonist, 6 h; activation: at 73.3 µM (top of the series) unless noted", "in_short": "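Compounds dissolved in DMSO were pinned onto C3RL4 cells seeded the previous day, and plates were held 6 hr at 37 C. RARE-driven luciferase output was then read by luminescence.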", "values": [
      {"smiles": "CON(C)C(=O)Nc1ccc(Cl)c(Cl)c1", "Potency": "24.3 µM (active)"},
      {"smiles": "OCCN(CCO)CCO", "Potency": "inactive"},
      {"smiles": "O=[N+]([O-])c1ccccc1", "Potency": "inactive"},
      {"smiles": "O=c1[nH]c(=O)[nH]c(=O)[nH]1", "Potency": "inactive"},
      {"smiles": "O=C(NC(=O)c1c(F)cccc1F)Nc1cc(Cl)c(OC(F)(F)C(F)C(F)(F)F)cc1Cl", "note": "(configuration not stated)", "Potency": "inactive"},
      {"smiles": "Cc1cc(Cl)ccc1O", "Potency": "inactive"},
      {"smiles": "CC(C)(C)OOC(=O)c1ccccc1", "Potency": "inactive"},
      {"smiles": "O=NN1CCCC1", "Potency": "inactive"},
      {"smiles": "C#CCN(C)[C@H](C)Cc1ccccc1", "Potency": "inactive"},
      {"smiles": "c1ccc(-c2ccccc2)cc1", "Potency": "inactive"},
      {"smiles": "c1cc2c3c(cccc3c1)CC2", "Potency": "inactive"},
      {"smiles": "CNC(=O)Oc1ccccc1OC(C)C", "Potency": "inactive"},
      {"smiles": "O=Cc1cccc(Oc2ccccc2)c1", "Potency": "inactive"},
      {"smiles": "C=CC(N)=O", "Potency": "inactive"},
      {"smiles": "CN(C)CCO", "Potency": "inactive"},
      {"smiles": "CC1C=[C-]C=C1.[C-]#[O+].[C-]#[O+].[C-]#[O+].[Mn]", "Potency": "inactive"},
      {"smiles": "O=[N+]([O-])c1ccc([As](=O)(O)O)cc1", "Potency": "inactive"},
      {"smiles": "CC(C)(C)C(O)(CCc1ccc(Cl)cc1)Cn1cncn1", "note": "(configuration not stated)", "activation": "-3.95% [at 94.8 µM] (active)"},
      {"smiles": "C1CC2OC2CC1C1CO1", "note": "(configuration not stated)", "Potency": "inactive"},
      {"smiles": "COCCl", "Potency": "inactive"},
      {"smiles": "CC(C)OC(=O)Nc1ccccc1", "Potency": "30.7 µM (active)"},
      {"smiles": "CN(C)N=O", "Potency": "inactive"},
      {"smiles": "Clc1ccccc1Cl", "Potency": "inactive"},
      {"smiles": "CCc1cccc(C)c1N(C(=O)CCl)C(C)COC", "note": "(configuration not stated)", "Potency": "inactive"},
      {"smiles": "CCCCOC(=O)c1ccccc1C(=O)OCCCC", "Potency": "inactive"}
    ]}
  ]
}
